Test results: ChEMBL document CHEMBL2218924, “A broad activity screen in support of a chemogenomic map for kinase signalling research and drug discovery” (Biochem J, 2013)

These compounds were tested against T1, Calcium/calmodulin-dependent protein kinase type IV (Homo sapiens) (UniProt Q16566). Conditions: at 1 µM.
T1 sequence (whole entry): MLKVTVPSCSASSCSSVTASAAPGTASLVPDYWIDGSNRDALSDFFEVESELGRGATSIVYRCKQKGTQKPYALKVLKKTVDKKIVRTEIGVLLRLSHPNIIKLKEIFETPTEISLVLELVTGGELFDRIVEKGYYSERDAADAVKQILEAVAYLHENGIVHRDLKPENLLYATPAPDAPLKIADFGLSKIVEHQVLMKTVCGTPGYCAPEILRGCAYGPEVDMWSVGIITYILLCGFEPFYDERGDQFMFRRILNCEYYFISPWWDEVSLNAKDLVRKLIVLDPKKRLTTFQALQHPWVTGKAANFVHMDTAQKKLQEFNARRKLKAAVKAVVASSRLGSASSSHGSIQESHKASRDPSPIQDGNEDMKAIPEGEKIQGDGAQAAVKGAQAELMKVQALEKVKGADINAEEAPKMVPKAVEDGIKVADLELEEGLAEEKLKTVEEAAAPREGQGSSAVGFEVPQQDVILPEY

**Q.** Which residual activity does the source give for COc1ccc(COc2ccc(Cc3cnc(N)nc3N)cc2OC)cc1 here?
**A.** 130%

**Q.** O=C(c1cc2cc(O)ccc2[nH]1)c1cc2cc(O)ccc2[nH]1 was tested. Which residual activity did it give?
**A.** 114%

**Q.** How did the residual activity turn out when N#C/C(=C\c1ccc(O)c(O)c1)C(=O)NCc1ccccc1 was run?
**A.** 121%

**Q.** How did the residual activity turn out when Cc1cc(C)c(/C=C2\C(=O)Nc3ccccc32)[nH]1 was run?
**A.** 104%

**Q.** For CC(C)[C@H](CO)Nc1nc(Nc2cc(N)cc(Cl)c2)c2ncn(C(C)C)c2n1, which residual activity is on record?
**A.** 96%

**Q.** O=C1NC(=O)C(c2c[nH]c3ccccc23)=C1c1c[nH]c2ccccc12 was tested. Which residual activity did it give?
**A.** 100%

**Q.** For N#C/C(=C1/Nc2ccccc2S1)c1ccnc(NCCc2cccnc2)n1, which residual activity is on record?
**A.** 88%

**Q.** O=C(Nc1nc2ccccc2n1CCN1CCOCC1)c1cccc([N+](=O)[O-])c1 was tested. Which residual activity did it give?
**A.** 115%

**Q.** How did the residual activity turn out when COc1cc2nccc(Oc3ccc(NC(=S)NC(=O)c4ccccc4C)cc3)c2cc1OC was run?
**A.** 121%

**Q.** How did the residual activity turn out when CN(C)S(=O)(=O)c1ccc2c(c1)/C(=C/c1cc3c([nH]1)CCCC3)C(=O)N2 was run?
**A.** 89%

The compounds below were run against T1, Calcium/calmodulin-dependent protein kinase type IV (Homo sapiens). Conditions: at 10 µM.

**Q.** For O=C(c1cc2cc(O)ccc2[nH]1)c1cc2cc(O)ccc2[nH]1, which residual activity is on record?
**A.** 76%

**Q.** For N#C/C(=C\c1ccc(O)c(O)c1)C(=O)NCc1ccccc1, which residual activity is on record?
**A.** 84%

**Q.** With CCCC(=O)Oc1ccc2[nH]c(C(=O)c3cc4ccccc4[nH]3)cc2c1 as the compound, how does the residual activity read?
**A.** 53%

**Q.** How did the residual activity turn out when Cc1cc(C)c(/C=C2\C(=O)Nc3ccccc32)[nH]1 was run?
**A.** 60%

**Q.** With CC(C)[C@H](CO)Nc1nc(Nc2cc(N)cc(Cl)c2)c2ncn(C(C)C)c2n1 as the compound, how does the residual activity read?
**A.** 33%

**Q.** For CSc1nc(-c2ccc(F)cc2)c(-c2ccnc(NC(C)c3ccccc3)c2)[nH]1 (stereo not given), which residual activity is on record?
**A.** 92%

**Q.** Nc1nc(Nc2ccc(S(N)(=O)=O)cc2)nn1C(=O)c1c(F)cccc1F was tested. Which residual activity did it give?
**A.** 64%

**Q.** For O=C1NC(=O)C(c2c[nH]c3ccccc23)=C1c1c[nH]c2ccccc12, which residual activity is on record?
**A.** 54%

**Q.** With N#C/C(=C1/Nc2ccccc2S1)c1ccnc(NCCc2cccnc2)n1 as the compound, how does the residual activity read?
**A.** 34%

**Q.** For O=C(Nc1nc2ccccc2n1CCN1CCOCC1)c1cccc([N+](=O)[O-])c1, which residual activity is on record?
**A.** 53%

**Q.** COc1cc2nccc(Oc3ccc(NC(=S)NC(=O)c4ccccc4C)cc3)c2cc1OC was tested. Which residual activity did it give?
**A.** 84%

**Q.** Which residual activity does the source give for O=C1C(Cl)=C(N2C(=O)CCC2=O)C(=O)c2ccccc21 here?
**A.** 10%

**Q.** How did the residual activity turn out when N#Cc1c(NC(=O)c2cccc3ccccc23)sc2c1CCCC2 was run?
**A.** 87%

**Q.** Which residual activity does the source give for Oc1cccc(-c2nc(N3CCOCC3)c3oc4ncccc4c3n2)c1 here?
**A.** 75%

**Q.** CN(C)S(=O)(=O)c1ccc2c(c1)/C(=C/c1cc3c([nH]1)CCCC3)C(=O)N2 was tested. Which residual activity did it give?
**A.** 98%
